# What was measured:
# Test in all cases: DAPPL (digital affinity profiling via proximity ligation, sequencing); 10 mM Tris-HCl pH 7.5, 50 mM NaCl, 1 mM DTT, 4% glycerol, room temperature, 30 min; GST-TFs on glutathione beads, 16-mer random dsDNA library, 0.1% formaldehyde crosslink after washing; high values mean tight binding
# Conditions in all cases: protein: recombinant; tags: N-terminal GST; dsDNA, one strand shown
# FLI1 = biological target: T1, FLI1 (Homo sapiens, UniProt Q01543 1-452)
# T1 sequence: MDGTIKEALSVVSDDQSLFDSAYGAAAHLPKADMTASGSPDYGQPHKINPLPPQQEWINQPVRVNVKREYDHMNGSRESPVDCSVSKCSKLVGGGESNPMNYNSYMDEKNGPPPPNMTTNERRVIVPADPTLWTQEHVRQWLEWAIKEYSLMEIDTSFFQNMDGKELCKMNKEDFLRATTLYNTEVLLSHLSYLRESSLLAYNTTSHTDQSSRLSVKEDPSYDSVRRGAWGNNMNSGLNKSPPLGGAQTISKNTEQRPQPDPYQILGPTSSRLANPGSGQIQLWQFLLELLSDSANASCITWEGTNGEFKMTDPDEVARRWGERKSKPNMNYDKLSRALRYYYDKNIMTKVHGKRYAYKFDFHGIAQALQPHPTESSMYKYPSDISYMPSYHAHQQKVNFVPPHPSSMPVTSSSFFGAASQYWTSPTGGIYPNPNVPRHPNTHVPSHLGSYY
# How it was run: (§1)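 GST fusions of human transcription factors were expressed in yeast and captured with glutathione beads. Once given DNA barcodes and pooled alongside a tag-only sample, they were incubated for 30 min at room temperature with 200 nmole of a random double-stranded 16-mer DNA library in Tris/NaCl/DTT/glycerol buffer, then washed, crosslinked (0.1% formaldehyde), proximity-ligated, PCR-amplified and sequenced on an Illumina NextSeq500. The binding signal of each hexamer is its read frequency for a factor divided by its frequency for the tag-only sample.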
# ELK1 = biological target: T2, ELK1 (Homo sapiens, UniProt P19419 1-428)
# T2 sequence: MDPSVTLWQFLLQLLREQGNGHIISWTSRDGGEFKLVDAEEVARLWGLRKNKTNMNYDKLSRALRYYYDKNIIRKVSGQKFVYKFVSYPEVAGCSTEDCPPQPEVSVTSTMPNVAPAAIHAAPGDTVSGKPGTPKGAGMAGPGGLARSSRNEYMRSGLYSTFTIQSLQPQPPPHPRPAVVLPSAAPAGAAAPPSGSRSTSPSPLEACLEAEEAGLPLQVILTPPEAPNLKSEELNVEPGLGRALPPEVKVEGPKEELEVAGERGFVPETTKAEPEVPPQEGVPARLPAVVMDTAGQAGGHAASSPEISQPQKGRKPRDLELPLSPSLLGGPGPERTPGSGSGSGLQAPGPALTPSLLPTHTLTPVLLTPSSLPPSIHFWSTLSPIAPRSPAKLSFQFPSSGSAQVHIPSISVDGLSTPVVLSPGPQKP
# How it was run: as §1
# GABPA = biological target: T3, GABPA (Homo sapiens, UniProt Q06546 1-454)
# T3 sequence: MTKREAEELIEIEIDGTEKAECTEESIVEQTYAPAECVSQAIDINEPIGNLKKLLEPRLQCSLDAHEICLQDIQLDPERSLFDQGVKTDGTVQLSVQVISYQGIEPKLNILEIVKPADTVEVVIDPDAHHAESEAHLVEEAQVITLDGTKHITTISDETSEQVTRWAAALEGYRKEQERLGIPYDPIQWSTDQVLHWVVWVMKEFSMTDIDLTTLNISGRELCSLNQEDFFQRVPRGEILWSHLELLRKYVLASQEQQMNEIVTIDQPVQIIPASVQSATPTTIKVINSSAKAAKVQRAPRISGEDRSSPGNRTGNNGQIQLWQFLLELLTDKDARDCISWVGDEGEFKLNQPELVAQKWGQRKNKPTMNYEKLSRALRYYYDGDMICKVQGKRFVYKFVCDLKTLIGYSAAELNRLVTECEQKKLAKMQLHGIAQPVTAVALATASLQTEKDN
# How it was run: as §1
# ERG = biological target: T4, ERG (Homo sapiens, UniProt P11308 1-479)
# T4 sequence: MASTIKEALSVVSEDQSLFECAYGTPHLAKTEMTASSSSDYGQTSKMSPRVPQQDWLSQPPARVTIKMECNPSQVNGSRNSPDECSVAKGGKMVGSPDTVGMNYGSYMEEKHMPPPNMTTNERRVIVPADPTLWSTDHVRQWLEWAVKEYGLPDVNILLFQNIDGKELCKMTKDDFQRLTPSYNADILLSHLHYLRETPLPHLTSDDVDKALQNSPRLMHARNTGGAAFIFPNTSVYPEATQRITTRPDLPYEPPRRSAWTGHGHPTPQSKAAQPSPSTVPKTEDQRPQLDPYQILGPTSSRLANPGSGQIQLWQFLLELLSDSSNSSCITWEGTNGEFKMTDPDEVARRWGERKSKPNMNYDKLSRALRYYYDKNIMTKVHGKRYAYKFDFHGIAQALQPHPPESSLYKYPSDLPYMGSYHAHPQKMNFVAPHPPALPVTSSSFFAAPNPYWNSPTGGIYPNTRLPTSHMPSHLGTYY
# How it was run: as §1
# ELF1 = ELF1 (Homo sapiens, UniProt P32519 1-619)
# Sequence of ELF1 (P32519 whole entry): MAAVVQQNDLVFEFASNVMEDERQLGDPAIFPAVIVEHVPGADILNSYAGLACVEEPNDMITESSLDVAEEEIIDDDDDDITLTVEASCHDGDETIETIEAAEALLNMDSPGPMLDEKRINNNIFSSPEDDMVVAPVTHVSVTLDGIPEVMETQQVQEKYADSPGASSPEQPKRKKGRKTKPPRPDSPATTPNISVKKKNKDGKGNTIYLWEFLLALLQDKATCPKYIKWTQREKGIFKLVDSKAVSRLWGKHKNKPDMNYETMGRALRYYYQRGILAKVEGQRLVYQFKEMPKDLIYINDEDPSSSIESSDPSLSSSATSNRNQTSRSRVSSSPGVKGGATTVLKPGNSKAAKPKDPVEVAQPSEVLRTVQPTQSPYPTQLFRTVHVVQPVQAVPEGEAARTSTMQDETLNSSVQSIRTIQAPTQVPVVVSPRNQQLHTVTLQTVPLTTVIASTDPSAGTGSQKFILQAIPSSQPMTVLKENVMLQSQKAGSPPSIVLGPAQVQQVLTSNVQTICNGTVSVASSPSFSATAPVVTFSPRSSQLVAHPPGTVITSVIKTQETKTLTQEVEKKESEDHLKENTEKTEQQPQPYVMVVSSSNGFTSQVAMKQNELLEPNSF
# How it was run: as §1
# EHF = biological target: T5, EHF (Homo sapiens, UniProt Q9NZC4 1-300)
# T5 sequence: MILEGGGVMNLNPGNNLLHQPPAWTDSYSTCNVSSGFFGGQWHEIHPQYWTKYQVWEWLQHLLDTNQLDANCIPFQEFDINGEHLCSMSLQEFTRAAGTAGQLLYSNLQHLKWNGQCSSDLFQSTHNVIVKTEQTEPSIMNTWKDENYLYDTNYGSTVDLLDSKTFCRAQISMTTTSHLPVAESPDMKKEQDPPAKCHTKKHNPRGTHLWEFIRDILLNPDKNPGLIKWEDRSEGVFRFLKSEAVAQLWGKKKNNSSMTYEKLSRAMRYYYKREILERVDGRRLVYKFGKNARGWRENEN
# How it was run: as §1
# SPI1 = SPI1 (Homo sapiens, UniProt P17947 1-270)
# How it was run: as §1
# SPIB = SPIB (Homo sapiens, UniProt Q01892 1-262)
# Sequence of SPIB (Q01892 whole entry): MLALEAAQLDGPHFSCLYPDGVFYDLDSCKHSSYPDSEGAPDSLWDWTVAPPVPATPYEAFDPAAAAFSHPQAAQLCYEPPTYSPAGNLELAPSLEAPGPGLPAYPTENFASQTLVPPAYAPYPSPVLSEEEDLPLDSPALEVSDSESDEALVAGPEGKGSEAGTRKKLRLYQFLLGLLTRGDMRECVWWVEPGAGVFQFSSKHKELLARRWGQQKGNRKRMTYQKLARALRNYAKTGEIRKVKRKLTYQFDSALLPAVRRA
# How it was run: as §1
# ELK3 = biological target: T6, ELK3 (Homo sapiens, UniProt P41970 1-407)
# T6 sequence: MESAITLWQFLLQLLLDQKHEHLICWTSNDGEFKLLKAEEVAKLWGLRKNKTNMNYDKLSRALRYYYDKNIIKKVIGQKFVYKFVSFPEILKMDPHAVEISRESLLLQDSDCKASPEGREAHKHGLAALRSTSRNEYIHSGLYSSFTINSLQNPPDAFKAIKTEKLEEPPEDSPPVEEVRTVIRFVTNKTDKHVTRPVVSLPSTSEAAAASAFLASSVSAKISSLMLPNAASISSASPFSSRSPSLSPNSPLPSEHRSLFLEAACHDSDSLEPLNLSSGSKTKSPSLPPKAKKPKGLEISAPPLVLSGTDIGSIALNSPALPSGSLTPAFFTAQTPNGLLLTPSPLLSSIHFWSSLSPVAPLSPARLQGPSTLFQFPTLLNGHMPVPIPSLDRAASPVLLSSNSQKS
# How it was run: as §1
Sequence,binding signal (FLI1),binding signal (ELK1),binding signal (GABPA),binding signal (ERG),binding signal (ELF1),binding signal (EHF),binding signal (SPI1),binding signal (SPIB),binding signal (ELK3)
TAAATC,"1.15 fold enrichment (6-mer frequency, TF over GST control)","1.28 fold enrichment (6-mer frequency, TF over GST control)","1.24 fold enrichment (6-mer frequency, TF over GST control)","1.2 fold enrichment (6-mer frequency, TF over GST control)","1.23 fold enrichment (6-mer frequency, TF over GST control)","1.17 fold enrichment (6-mer frequency, TF over GST control)","1.21 fold enrichment (6-mer frequency, TF over GST control)","1.12 fold enrichment (6-mer frequency, TF over GST control)","1.35 fold enrichment (6-mer frequency, TF over GST control)"
GTCCAC,"1.03 fold enrichment (6-mer frequency, TF over GST control)","1.07 fold enrichment (6-mer frequency, TF over GST control)","1.11 fold enrichment (6-mer frequency, TF over GST control)","1.03 fold enrichment (6-mer frequency, TF over GST control)","1.02 fold enrichment (6-mer frequency, TF over GST control)","1.12 fold enrichment (6-mer frequency, TF over GST control)","1.02 fold enrichment (6-mer frequency, TF over GST control)","1.09 fold enrichment (6-mer frequency, TF over GST control)","1.04 fold enrichment (6-mer frequency, TF over GST control)"
AAACGG,"1.17 fold enrichment (6-mer frequency, TF over GST control)","1.24 fold enrichment (6-mer frequency, TF over GST control)","1.13 fold enrichment (6-mer frequency, TF over GST control)","1.3 fold enrichment (6-mer frequency, TF over GST control)","1.21 fold enrichment (6-mer frequency, TF over GST control)","1.26 fold enrichment (6-mer frequency, TF over GST control)","1.47 fold enrichment (6-mer frequency, TF over GST control)","1.23 fold enrichment (6-mer frequency, TF over GST control)","1.22 fold enrichment (6-mer frequency, TF over GST control)"
TGTAGC,"1.1 fold enrichment (6-mer frequency, TF over GST control)","1.16 fold enrichment (6-mer frequency, TF over GST control)","1.16 fold enrichment (6-mer frequency, TF over GST control)","1.11 fold enrichment (6-mer frequency, TF over GST control)","1.2 fold enrichment (6-mer frequency, TF over GST control)","1.16 fold enrichment (6-mer frequency, TF over GST control)","1.17 fold enrichment (6-mer frequency, TF over GST control)","1.03 fold enrichment (6-mer frequency, TF over GST control)","1.27 fold enrichment (6-mer frequency, TF over GST control)"
ATGTCC,"1.56 fold enrichment (6-mer frequency, TF over GST control)","1.53 fold enrichment (6-mer frequency, TF over GST control)","1.54 fold enrichment (6-mer frequency, TF over GST control)","1.75 fold enrichment (6-mer frequency, TF over GST control)","1.58 fold enrichment (6-mer frequency, TF over GST control)","1.54 fold enrichment (6-mer frequency, TF over GST control)","1.35 fold enrichment (6-mer frequency, TF over GST control)","1.55 fold enrichment (6-mer frequency, TF over GST control)","1.75 fold enrichment (6-mer frequency, TF over GST control)"
TGGTAT,"1.41 fold enrichment (6-mer frequency, TF over GST control)","1.45 fold enrichment (6-mer frequency, TF over GST control)","1.29 fold enrichment (6-mer frequency, TF over GST control)","1.31 fold enrichment (6-mer frequency, TF over GST control)","1.39 fold enrichment (6-mer frequency, TF over GST control)","1.32 fold enrichment (6-mer frequency, TF over GST control)","1.39 fold enrichment (6-mer frequency, TF over GST control)","1.37 fold enrichment (6-mer frequency, TF over GST control)","1.24 fold enrichment (6-mer frequency, TF over GST control)"
ACTGTT,"1.15 fold enrichment (6-mer frequency, TF over GST control)","1.03 fold enrichment (6-mer frequency, TF over GST control)","1.23 fold enrichment (6-mer frequency, TF over GST control)","1.16 fold enrichment (6-mer frequency, TF over GST control)","1.11 fold enrichment (6-mer frequency, TF over GST control)","1.13 fold enrichment (6-mer frequency, TF over GST control)","1.16 fold enrichment (6-mer frequency, TF over GST control)","1.15 fold enrichment (6-mer frequency, TF over GST control)","1.18 fold enrichment (6-mer frequency, TF over GST control)"

# — PMC7862700, “An all-to-all approach to the identification of sequence-specific readers for epigenetic DNA modifications on cytosine”
